Source: PubChem BioAssay
Sampled rows, rich in hits. Any-hit rate of the full collection: about 3.9%.
Yeast superoxide: yeast age-related superoxide inhibition as caloric restriction mimetic; 330,000 tested, 0.18% active; superoxide response (% of plate mean), % at 10 µM; AID 2690; S. cerevisiae aged cells, superoxide DHE fluorescence; stronger effect = lower value;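 active = superoxide response under a set limit, about three screen SD below normal, cut at about 65% in these data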;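 also: yeast aged for seven days with compound at 30 °C before DHE staining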
PLC-beta3 inh: PLC-beta3 (human) inhibition, primary screen; Q01970; Purified PLC-beta3, fluorogenic substrate, fluorescence; inhibition, % at 12.2 µM; 370,000 tested, 0.18% active; in the data active = inhibition above about 11%
Target sequence (Q01970 whole entry, looked up): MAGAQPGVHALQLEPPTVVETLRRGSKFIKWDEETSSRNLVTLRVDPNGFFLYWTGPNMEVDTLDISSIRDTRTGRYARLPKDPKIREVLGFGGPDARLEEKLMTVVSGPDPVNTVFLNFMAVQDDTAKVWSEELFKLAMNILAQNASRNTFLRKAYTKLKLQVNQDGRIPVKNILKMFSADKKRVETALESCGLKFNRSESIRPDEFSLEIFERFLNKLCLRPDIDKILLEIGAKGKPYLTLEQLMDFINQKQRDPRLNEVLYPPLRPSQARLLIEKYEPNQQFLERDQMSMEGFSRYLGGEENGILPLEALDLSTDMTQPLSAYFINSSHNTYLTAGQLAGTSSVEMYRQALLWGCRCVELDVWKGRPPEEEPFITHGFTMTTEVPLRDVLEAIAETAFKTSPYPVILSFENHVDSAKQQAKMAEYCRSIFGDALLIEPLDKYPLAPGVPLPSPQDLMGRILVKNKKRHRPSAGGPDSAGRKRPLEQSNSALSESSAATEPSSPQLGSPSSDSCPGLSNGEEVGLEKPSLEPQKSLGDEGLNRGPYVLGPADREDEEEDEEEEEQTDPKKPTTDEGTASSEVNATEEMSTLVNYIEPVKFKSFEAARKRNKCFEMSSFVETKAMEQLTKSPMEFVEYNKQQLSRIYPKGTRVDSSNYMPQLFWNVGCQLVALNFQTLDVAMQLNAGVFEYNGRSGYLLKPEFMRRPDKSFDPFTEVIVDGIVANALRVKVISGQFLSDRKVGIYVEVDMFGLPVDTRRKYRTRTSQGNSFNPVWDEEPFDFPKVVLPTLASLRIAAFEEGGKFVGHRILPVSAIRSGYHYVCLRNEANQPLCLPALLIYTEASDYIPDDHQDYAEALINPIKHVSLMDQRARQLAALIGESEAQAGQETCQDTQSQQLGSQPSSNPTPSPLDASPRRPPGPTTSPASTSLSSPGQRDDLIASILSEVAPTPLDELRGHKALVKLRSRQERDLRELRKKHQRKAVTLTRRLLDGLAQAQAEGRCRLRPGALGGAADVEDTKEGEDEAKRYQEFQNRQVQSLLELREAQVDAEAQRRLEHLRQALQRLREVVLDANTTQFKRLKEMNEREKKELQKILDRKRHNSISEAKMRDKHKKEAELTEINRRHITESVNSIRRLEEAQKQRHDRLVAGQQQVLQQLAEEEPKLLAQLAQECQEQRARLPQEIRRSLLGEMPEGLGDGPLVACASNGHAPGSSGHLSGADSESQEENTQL
HGIII-sPLA2 inh: Blocks human group III sPLA2 activity; Q9NZ20; QFRET BODIPY PC-A2 liposome hydrolysis, fluorescence; inhibition, % at 12.2 µM; 370,000 tested, 0.56% active; AID 743126;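 active = inhibition above mean plus 3 SD of compounds lying within the high and low control bounds, cut at about 19% in these data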
AHR activator: human AHR activation; AHR-responsive luciferase reporter cells, luminescence; activation, % at 5 µM; 320,000 tested, 2.5% active; AID 2796; in the data active = activation above about 47%
PLC-gamma1 inh: PLC-gamma1 (human) inhibition, primary screen. P19174. purified PLC-gamma1, fluorogenic substrate, fluorescence. inhibition, % at 12.2 µM. 370,000 tested, 0.84% active; in the data active = inhibition above about 9.5%
HIF activator: HIF pathway transcriptional activation; U2OS HRE-luciferase reporter, luminescence; normalized: DMSO 0%, desferrioxamine 100%; activation, % at 7.5 µM (by protocol); 300,000 tested, 0.32% active;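 active = mean activation of at least 10% of the iron chelator positive control signal, with at least half of replicates also reaching 10%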
hGIII sPLA2 conf: human GIII-sPLA2 inhibition, confirmation; AID 743280; inhibition, % at 12.2 µM; recombinant hGIII-sPLA2, BODIPY PC-A2 QFRET fluorescence; 2,000 tested, 34% active; shares compounds with HGIII-sPLA2 inh;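 active = mean inhibition across triplicates above the hit cutoff set in the earlier primary screen, cut at about 19% in these data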
535nm interf: optically interferes with 535nm fluorescence in sPLA2 counter-screen. shares compounds with HGIII-sPLA2 inh. BODIPY FL product fluorescence interference, QFRET. inhibition, % at 12.2 µM. 2,000 tested, 8.5% active;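 active = average inhibition above the solvent-only control mean plus 3 SD, cut at about 6% in these data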
BODIPY interf DR: interferes with 535nm fluorescence in dose response counter-screen | BODIPY FL product fluorescence interference, cell-free | shares compounds with HGIII-sPLA2 inh | AID 743455 | 240 tested, under 10 active | IC50, µM;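 active = IC50 at or below 10 µM; inactive = IC50 above 10 µM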
Of the large screens only hits and unclear results are named; the others gave an inactive call (follow-up assays come after a bar, where shown); ! = not active in a repeat.

Nc1nc(N)c(Br)c(Nc2ccc(Cl)c(Cl)c2)n1	none (no result: Yeast superoxide, AHR activator, HIF activator)
O=C(Nc1nc(-c2ccccn2)cs1)c1ncc(Cl)c(Cl)c1Cl	HGIII-sPLA2 inh 27 | hGIII sPLA2 conf 21 | 535nm interf inactive
CCn1c(-c2nn(-c3ccccc3)ccc2=O)n[nH]c1=S	HGIII-sPLA2 inh 24 | hGIII sPLA2 conf inactive | 535nm interf inactive
O=C(Nc1cccs1)Nc1c(F)c(F)cc(F)c1F	HGIII-sPLA2 inh 21 | hGIII sPLA2 conf inactive | 535nm interf inactive
CCOc1ccc(/C=N/Nc2cc(=O)n(C)c(=O)n2C)cc1	HGIII-sPLA2 inh 19 | hGIII sPLA2 conf inactive | 535nm interf inactive
CCOC(=O)CCCNC(=O)OC1CC2CC1[C@H]1CCCCN1[C@H]2Cc1ccccc1 (stereo not given in full)	none (no result: Yeast superoxide, AHR activator, HIF activator)
C=CCNC(=S)NNC(=O)c1cccn(Cc2ccc(Cl)c(Cl)c2)c1=O	HGIII-sPLA2 inh 25 | hGIII sPLA2 conf 31 | 535nm interf inactive | BODIPY interf DR inactive
COc1cc([N+](=O)[O-])c(C(=O)N2CCOCC2)c([N+](=O)[O-])c1	HGIII-sPLA2 inh 20 | hGIII sPLA2 conf inactive | 535nm interf inactive
Cc1ccc(S(=O)(=O)NNC(=O)c2sc(=S)n(C)c2C)cc1	HGIII-sPLA2 inh 23 | hGIII sPLA2 conf inactive | 535nm interf inactive
CCN(CC)C(=O)c1ccc2sc([C@H]3C[C@H](O)[C@@H](CO)O3)nc2c1	HGIII-sPLA2 inh 22.2 (no result: Yeast superoxide, AHR activator, HIF activator) | hGIII sPLA2 conf inactive | 535nm interf inactive
N=c1n(CCN2CCCCC2)c2ccccc2n1CC(O)c1ccco1 (stereo not given)	HGIII-sPLA2 inh 21 | hGIII sPLA2 conf inactive | 535nm interf inactive
CCCCc1ccc(NC(=S)N2CCCC2)cc1	HGIII-sPLA2 inh 20 (no result: AHR activator, HIF activator) | hGIII sPLA2 conf inactive | 535nm interf inactive
CCCSc1nc2c([nH]1)c(=O)n(C)c(=S)n2C	HGIII-sPLA2 inh 20 (no result: Yeast superoxide, AHR activator, HIF activator) | hGIII sPLA2 conf inactive | 535nm interf inactive
O=C(NN1CCOCC1)c1cccc2ccccc12	HGIII-sPLA2 inh 21 | hGIII sPLA2 conf inactive | 535nm interf inactive
COc1ccc(C(=O)NNC(=S)NC(=O)C(C)(C)C)cc1	HGIII-sPLA2 inh 23 | hGIII sPLA2 conf 19 | 535nm interf inactive
CCCCCOc1ccc(Br)cc1CSC(=N)N	HGIII-sPLA2 inh 29 (no result: Yeast superoxide, AHR activator) | hGIII sPLA2 conf 21 | 535nm interf inactive
Cc1ccc(NC(=O)Cn2cnc(C(=O)Nc3ccc(C)c(C)c3)n2)cc1C	none (no result: AHR activator, HIF activator)
Cc1ccc(NS(=O)(=O)c2c(C)nc3sccn3c2=O)cc1C	none
OC(c1ccccc1)(c1ccccc1)C1CCN(CCCOc2cccc(C(F)(F)F)c2)CC1	none (no result: Yeast superoxide, AHR activator, HIF activator)
COc1ccc([C@H]2CC(=O)C=C(c3cc(C=O)ccc3OC)C2)cc1	none (no result: HIF activator)
CN(Cc1cn(Cc2ccccc2)nn1)S(=O)(=O)c1ccc(F)cc1Br	none (no result: Yeast superoxide, AHR activator, HIF activator)
Cc1[nH]c2ccccc2c1C(=O)c1c(N)[nH]c(C(=O)c2ccc(Br)cc2)c1-c1ccc(Br)cc1	none (no result: Yeast superoxide, AHR activator, HIF activator)
O=[N+]([O-])c1ccc(CN2CCOCCOCCN(Cc3ccc([N+](=O)[O-])cc3Cl)CCOCC2)c(Cl)c1	none (no result: Yeast superoxide, AHR activator, HIF activator)
CC(CCC(=O)Nc1nncs1)C(=O)O (stereo not given)	HGIII-sPLA2 inh 20.2 | hGIII sPLA2 conf inactive | 535nm interf inactive
COc1ccccc1N1CCN(C(=O)c2ccc3c(c2)nc(C)n3-c2cc(OC)c(OC)c(OC)c2)CC1	none (no result: Yeast superoxide, AHR activator, HIF activator)
CCOC(=O)c1ccc(NC(=O)c2ncn3c2C(=O)N[C@H](C)C3)cc1	none (no result: Yeast superoxide, AHR activator, HIF activator)
O=C1CCCN1c1nccs1	HGIII-sPLA2 inh 19.6 | hGIII sPLA2 conf inactive | 535nm interf inactive
CC(C)(C)c1ccc(NC(=O)COc2ccc(-n3ccnc3)cc2)cc1	none
Cc1ccn2c(C(=O)NN=C3CCCCCCC3)c(C)nc2c1	none
C/C(=N\NC(=O)c1nn(C)c(C)c1Br)c1ccc(NC(=O)c2ccccc2F)cc1	HGIII-sPLA2 inh 22 | hGIII sPLA2 conf inactive | 535nm interf inactive
CCCC[C@H](C(=O)N(C)c1cccc(OC)c1)[C@@H](O)c1ccc(Cl)cc1	none (no result: Yeast superoxide, AHR activator, HIF activator)
CCCC[n+]1c2ccccc2cc2ccccc21	HGIII-sPLA2 inh 40 | hGIII sPLA2 conf 52 | 535nm interf inactive | BODIPY interf DR inactive
CCOc1ccc(C(Nc2cccnc2)c2cc(Cl)c3cccnc3c2O)cc1 (stereo not given)	HGIII-sPLA2 inh 24 | hGIII sPLA2 conf inactive | 535nm interf inactive
O=C1Nc2ccc(C(F)(F)F)cc2N2CCCC12 (stereo not given)	none (no result: PLC-beta3 inh, HGIII-sPLA2 inh, PLC-gamma1 inh)
COC(=O)c1cccc(NC(=O)c2cc3sccc3n2C)c1	none
O=C(NN=Cc1c(O)ccc2ccccc12)c1ccc2c(c1)OCO2	HGIII-sPLA2 inh 37 (no result: HIF activator) | hGIII sPLA2 conf inactive | 535nm interf inactive
Cc1ccc(NC(=S)NNC(=O)c2nn(C)c(C)c2Cl)cc1	HGIII-sPLA2 inh 38 | hGIII sPLA2 conf 48 | 535nm interf inactive | BODIPY interf DR inactive
S=c1[nH]nc(-c2cc(-c3ccccc3)n[nH]2)n1/N=C/C(Br)=C/c1ccccc1	none
COc1cc(C(=O)NNC(=S)NC(=O)c2ccccc2C)cc(OC)c1OC	HGIII-sPLA2 inh 26 | hGIII sPLA2 conf 25 | 535nm interf inactive
COc1ccc(C(NC(C)=O)c2nccc3cc(OC)c(OC)cc23)cc1OC (stereo not given)	HGIII-sPLA2 inh 20 (no result: AHR activator) | hGIII sPLA2 conf inactive | 535nm interf inactive
COc1ccc(/C=C2\CC3(OC(=O)c4ccccc4)CCCN2C3)cc1 (stereo not given)	none (no result: Yeast superoxide, AHR activator, HIF activator)
CCCNC(=S)N1CCC(NC(=O)c2cccc(C)c2)CC1	HGIII-sPLA2 inh 20 | hGIII sPLA2 conf inactive | 535nm interf inactive
Cc1ccc(S(=O)(=O)c2cccc(S(=O)(=O)N3CCOCC3)c2)cc1S(=O)(=O)N1CCOCC1	none
CCCCNC(=S)NNC(=O)c1nn(C)cc1Cl	HGIII-sPLA2 inh 23 | hGIII sPLA2 conf 27 | 535nm interf inactive
CCOc1ccc(-n2c(SCC(=O)c3ccc4ccccc4c3)nnc2-c2cccc(Cl)c2)cc1	none (no result: Yeast superoxide, AHR activator, HIF activator)
O=S(=O)(c1ccc(NC(=S)NN=Cc2ccccc2O)cc1)N1CCCCC1	HGIII-sPLA2 inh 26 (no result: Yeast superoxide, AHR activator, HIF activator) | hGIII sPLA2 conf 33 | 535nm interf 9.8
CCc1ccccc1NC(=O)c1cc(C2CC2)on1	none
Cc1cccc(C(=O)NC(=S)N2CCN(C)CC2)c1	none
O=C(N[C@H](Cc1ccccc1)C(=O)N1CCN(c2ncccn2)CC1)[C@H]1O[C@@H](n2ccc(=O)[nH]c2=O)[C@H](O)[C@@H]1O	none (no result: Yeast superoxide, AHR activator, HIF activator)
